{"source": "PubChem BioAssay AID463116", "about": "(University of Pittsburgh Molecular Library Screening Center, 2010)", "note": "Out of some 1,000 compounds screened, about 710 (71%) were called active. Not shown: some 7% with an inconclusive outcome.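 How the source made its calls: active means inhibition of receptor movement into the nucleus at or above a set limit in both runs, with normal cell brightness and cell count; inconclusive means limit reached in only one run, brightness and count normal; inactive means the rest.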 So high a share suggests a set chosen from earlier hits. A selection follows.", "data": [{"assay": "dynein cargo transport inhibitors, GR-EGFP translocation, confirmation, imaging, high-content imaging, GR-EGFP cells (AID 463116);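 on inhibition: dexamethasone at 1 µM final in well for 30 min; nuclear minus cytoplasmic GR-EGFP mean intensity difference in channel 2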", "details": "3617.4 GR-EGFP nuclear translocation imaging, dexamethasone-induced, at 20 µM; inhibition: stronger effect = higher value; z-score: measured here: cell count per field", "values": [{"smiles": "O=[N+]([O-])c1cc(S(=O)(=O)CCCN2CCOCC2)ccc1F", "inhibition": "80.5% (active)", "z-score": 0.409}, {"smiles": "CCOC(=O)C(=Cc1ccccc1OC)C(=O)OCC", "inhibition": "82.2% (active)", "z-score": 0.778}, {"smiles": "O=S1(=O)CCC(NC(=S)SCc2ccccc2Br)C1", "note": "(stereo unspecified)", "inhibition": "67.1% (active)", "z-score": -0.249}, {"smiles": "Cn1c(=O)c([N+](=O)[O-])c(Oc2ccccc2)c2ccccc21", "inhibition": "77.8% (active)", "z-score": 0.222}, {"smiles": "CCN1/C(=C/c2ccc3ccc(C)cc3[n+]2CC)Sc2ccccc21", "inhibition": "99.7% (active)", "z-score": 0.0317}, {"smiles": "Nc1ccccc1SC(C[N+](=O)[O-])c1ccccc1", "note": "(stereo unspecified)", "inhibition": "71.2% (active)", "z-score": -0.448}, {"smiles": "Cc1cc(C)nc(S/C=C/C(=O)c2ccccc2)n1", "inhibition": "68.4% (active)", "z-score": 1.05}, {"smiles": "COc1cc2c(cc1O)C(SC)=NC(C)(C)C2", "inhibition": "79.1% (active)", "z-score": 0.013}, {"smiles": "Nc1c(C(=O)c2cccs2)sc2nsc(SCCN3CCCCC3)c12", "inhibition": "91.8% (active)", "z-score": 0.159}, {"smiles": "Cc1cc(C)c2c3c(sc2n1)C(c1ccccc1)C(C#N)=C(N)O3", "note": "(stereo unspecified)", "inhibition": "23.6% (inactive)", "z-score": 0.166}, {"smiles": "COc1ccc(NC(=O)/C(Cl)=C(/Cl)S(=O)Cc2ccc(C)cc2)cn1", "note": "(stereo unspecified)", "inhibition": "76.8% (active)", "z-score": 0.179}, {"smiles": "CCC1=C/C(=C\\c2ccc3c(c2)OCO3)C(=O)S1", "inhibition": "30.5% (inactive)", "z-score": 0.474}, {"smiles": "COC(=O)/C=C\\C(=O)Nc1cccc([N+](=O)[O-])c1", "inhibition": "77.7% (active)", "z-score": -1.06}, {"smiles": "CCN(CC)c1ccc2oc(=O)c(C)nc2c1", "inhibition": "82.6% (active)", "z-score": 0.353}, {"smiles": "O=C1C=C(c2ccc(Cl)cc2)C(=O)N1Nc1ccccc1", "inhibition": "81% (active)", "z-score": 1.03}, {"smiles": "C[C@@H]1C[C@@H]2O[C@H]2/C=C\\C=C\\C(=O)Cc2c(Cl)c(O)cc(O)c2C(=O)O1", "inhibition": "90.1% (active)", "z-score": -0.431}, {"smiles": "COc1ccc(-c2cc(C(F)(F)F)nc(S(C)(=O)=O)n2)cc1OC", "inhibition": "51.4% (active)", "z-score": 0.253}, {"smiles": "Cc1[nH]c(=O)c(C(=O)/C=C/c2ccccc2)c2c1CCCC2", "inhibition": "71.9% (active)", "z-score": 0.213}, {"smiles": "CC(C)(C)C1C/C(=C/c2ccco2)C(=O)/C(=C/c2ccco2)C1", "note": "(stereo unspecified)", "inhibition": "184% (inactive)", "z-score": 0.226}, {"smiles": "CC1(C)CCSC(/C=C/c2ccccc2)=N1", "inhibition": "90.7% (active)", "z-score": -0.988}, {"smiles": "O=C(CCl)N(Cc1cccc([N+](=O)[O-])c1)c1cccc(Cl)c1", "inhibition": "84.8% (active)", "z-score": 0.159}, {"smiles": "C=CS(=O)c1sc(Cl)c(N2CCOCC2)c1[N+](=O)[O-]", "note": "(stereo unspecified)", "inhibition": "83.2% (active)", "z-score": -0.577}, {"smiles": "CC1CCN(C(=O)c2ccc(S(=O)(=O)Cc3cc(F)ccc3F)c([N+](=O)[O-])c2)CC1", "inhibition": "37.2% (inactive)", "z-score": 0.248}, {"smiles": "Cc1cc(C(=O)NCCc2ccc(Cl)cc2)n(-c2ccccc2)n1", "inhibition": "16.2% (inactive)", "z-score": 0.17}, {"smiles": "CC1=C/C(=N\\OS(=O)(=O)c2ccccc2)C=CC1=O", "inhibition": "85.1% (active)", "z-score": 0.68}, {"smiles": "Cc1cccc2cc3c(N)c(C(=O)N4CCCc5ccccc54)sc3nc12", "inhibition": "97.1% (active)", "z-score": -0.357}, {"smiles": "Oc1c(C=Nc2cccc3nsnc23)ccc2ccccc12", "inhibition": "23.9% (inactive)", "z-score": 0.36}, {"smiles": "O=C(Nc1ccccc1)c1nnsc1S(=O)(=O)c1ccc(Cl)cc1", "inhibition": "38.8% (inactive)", "z-score": -5.42}, {"smiles": "COc1ccc(C(CCN(Cc2ccc(OC)c(OC)c2)C(=O)CCl)c2ccccc2)cc1", "note": "(stereo unspecified)", "inhibition": "90.9% (active)", "z-score": -0.513}, {"smiles": "Cc1cccc(Oc2c([N+](=O)[O-])c(=O)n(C)c3ccccc23)c1", "inhibition": "65.6% (active)", "z-score": 0.355}, {"smiles": "O=C1/C(=C\\c2cccnc2)CN(Cc2ccccc2)C/C1=C\\c1cccnc1", "inhibition": "81.1% (active)", "z-score": 0.0646}, {"smiles": "N#C/C(=C/c1ccc(N2CCCCC2)o1)C(=O)NCCc1c[nH]c2ccccc12", "inhibition": "96.8% (active)", "z-score": 0.0808}, {"smiles": "Clc1cccc(-c2nc3nc4ccccc4nc3n2Cc2ccco2)c1", "inhibition": "12.8% (inactive)", "z-score": 0.105}, {"smiles": "O=C(CCl)Nc1cccc(CP(=O)(c2ccccc2)c2ccccc2)c1", "inhibition": "63.6% (active)", "z-score": 0.239}, {"smiles": "COc1ccc(C(=O)NCC(=O)N/N=C/c2ccc([N+](=O)[O-])o2)cc1OC", "inhibition": "59.2% (active)", "z-score": -0.0055}, {"smiles": "COc1ccc(-c2csc3nc(-c4ccccc4F)oc(=O)c23)cc1OC", "inhibition": "76.8% (active)", "z-score": 0.201}, {"smiles": "O=C(/C=C/Sc1ncn[nH]1)c1ccc(Cl)cc1", "inhibition": "69.1% (active)", "z-score": 0.228}, {"smiles": "Cc1cc(-c2n[nH]c(=S)n2/N=C/C(Br)=C/c2ccccc2)n[nH]1", "inhibition": "80.8% (active)", "z-score": 0.326}]}]}
